From ChEMBL document CHEMBL2218924, “A broad activity screen in support of a chemogenomic map for kinase signalling research and drug discovery” (Biochem J, 2013) come the findings set out here.

Molecules are shown by their SMILES.

Assay [1] addresses T1, Mitogen-activated protein kinase kinase kinase 7 (Homo sapiens) (UniProt O43318).
T1 sequence (whole entry): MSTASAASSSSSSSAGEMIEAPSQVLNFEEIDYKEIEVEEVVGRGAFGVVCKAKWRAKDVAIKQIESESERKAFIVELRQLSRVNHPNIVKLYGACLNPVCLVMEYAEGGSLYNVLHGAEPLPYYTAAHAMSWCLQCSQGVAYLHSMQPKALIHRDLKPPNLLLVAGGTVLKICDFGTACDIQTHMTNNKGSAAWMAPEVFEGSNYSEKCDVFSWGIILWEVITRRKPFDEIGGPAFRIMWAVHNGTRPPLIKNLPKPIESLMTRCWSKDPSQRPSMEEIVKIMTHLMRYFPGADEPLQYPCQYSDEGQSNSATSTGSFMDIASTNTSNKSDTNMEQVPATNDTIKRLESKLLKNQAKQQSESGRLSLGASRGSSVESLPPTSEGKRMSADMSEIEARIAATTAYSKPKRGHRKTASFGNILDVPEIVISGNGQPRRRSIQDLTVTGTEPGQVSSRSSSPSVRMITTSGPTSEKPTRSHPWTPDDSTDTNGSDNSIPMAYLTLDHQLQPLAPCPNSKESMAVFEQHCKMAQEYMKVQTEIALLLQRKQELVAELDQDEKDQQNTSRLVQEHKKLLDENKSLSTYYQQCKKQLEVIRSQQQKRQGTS
As to conditions: at 1 µM.

The target of assay [2] is T1, Mitogen-activated protein kinase kinase kinase 7 (Homo sapiens). As to conditions: at 10 µM.
Assay [3] deals with T2, Serine/threonine-protein kinase TAO1 (Homo sapiens) (UniProt Q7L7X3).
T2 sequence (whole entry): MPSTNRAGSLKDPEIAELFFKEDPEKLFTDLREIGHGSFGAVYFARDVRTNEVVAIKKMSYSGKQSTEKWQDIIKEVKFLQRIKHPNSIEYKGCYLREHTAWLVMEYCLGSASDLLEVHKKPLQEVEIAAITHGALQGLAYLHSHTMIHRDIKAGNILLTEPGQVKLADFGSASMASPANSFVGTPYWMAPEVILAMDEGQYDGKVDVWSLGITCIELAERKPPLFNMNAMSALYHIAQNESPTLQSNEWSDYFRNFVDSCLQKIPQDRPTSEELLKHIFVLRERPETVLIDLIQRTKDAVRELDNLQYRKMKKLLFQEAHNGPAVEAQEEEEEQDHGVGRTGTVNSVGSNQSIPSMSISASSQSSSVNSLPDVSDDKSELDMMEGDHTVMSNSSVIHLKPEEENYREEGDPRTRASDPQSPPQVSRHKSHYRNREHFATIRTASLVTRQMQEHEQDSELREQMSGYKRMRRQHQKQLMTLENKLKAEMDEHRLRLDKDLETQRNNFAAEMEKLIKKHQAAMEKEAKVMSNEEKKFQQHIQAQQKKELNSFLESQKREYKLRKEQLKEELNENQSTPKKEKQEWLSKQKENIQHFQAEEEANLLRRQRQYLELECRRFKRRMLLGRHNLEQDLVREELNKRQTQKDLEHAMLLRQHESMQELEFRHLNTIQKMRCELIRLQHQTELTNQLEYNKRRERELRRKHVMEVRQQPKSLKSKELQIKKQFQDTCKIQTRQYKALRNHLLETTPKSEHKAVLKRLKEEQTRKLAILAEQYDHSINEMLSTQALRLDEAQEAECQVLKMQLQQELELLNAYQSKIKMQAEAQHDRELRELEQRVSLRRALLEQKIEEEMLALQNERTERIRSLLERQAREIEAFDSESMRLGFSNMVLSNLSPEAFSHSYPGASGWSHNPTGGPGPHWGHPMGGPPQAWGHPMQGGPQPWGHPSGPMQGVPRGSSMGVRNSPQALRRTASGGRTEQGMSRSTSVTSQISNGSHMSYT
As to conditions: at 1 µM.

For assay [4], the target named is T2, Serine/threonine-protein kinase TAO1 (Homo sapiens). The conditions noted are these: at 10 µM.
Assay [5] concerns the target T3, Serine/threonine-protein kinase TAO3 (Homo sapiens) (UniProt Q9H2K8).
T3 sequence (whole entry): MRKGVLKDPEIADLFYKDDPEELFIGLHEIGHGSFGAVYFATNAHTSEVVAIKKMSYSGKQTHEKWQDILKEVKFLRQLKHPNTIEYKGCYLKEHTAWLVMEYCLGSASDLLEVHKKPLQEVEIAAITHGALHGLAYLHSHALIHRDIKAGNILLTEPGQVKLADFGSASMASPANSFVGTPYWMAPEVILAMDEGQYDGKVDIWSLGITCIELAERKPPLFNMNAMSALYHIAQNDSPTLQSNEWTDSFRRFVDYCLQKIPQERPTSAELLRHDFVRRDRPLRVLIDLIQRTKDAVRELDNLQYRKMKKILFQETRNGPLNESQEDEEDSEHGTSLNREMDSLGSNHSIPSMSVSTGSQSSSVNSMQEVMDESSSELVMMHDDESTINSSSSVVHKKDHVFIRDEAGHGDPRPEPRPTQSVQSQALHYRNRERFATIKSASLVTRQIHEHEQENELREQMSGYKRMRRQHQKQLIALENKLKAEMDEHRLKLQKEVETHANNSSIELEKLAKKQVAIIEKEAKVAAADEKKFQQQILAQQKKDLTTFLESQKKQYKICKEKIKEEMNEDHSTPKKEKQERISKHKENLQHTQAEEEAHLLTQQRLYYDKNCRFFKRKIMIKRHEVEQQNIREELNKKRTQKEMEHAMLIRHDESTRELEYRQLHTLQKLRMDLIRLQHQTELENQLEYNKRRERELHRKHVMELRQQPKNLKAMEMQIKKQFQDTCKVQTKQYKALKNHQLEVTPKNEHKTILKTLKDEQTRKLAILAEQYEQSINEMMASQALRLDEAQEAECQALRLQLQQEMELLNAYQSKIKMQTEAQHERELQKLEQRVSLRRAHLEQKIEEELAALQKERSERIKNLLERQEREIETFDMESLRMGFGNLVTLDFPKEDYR
As to conditions: at 1 µM.

Assay [6] concerns the target T3, Serine/threonine-protein kinase TAO3 (Homo sapiens). As to conditions: at 10 µM.
Assay [7] has as its target T4, Serine/threonine-protein kinase TBK1 (Homo sapiens) (UniProt Q9UHD2).
T4 sequence (whole entry): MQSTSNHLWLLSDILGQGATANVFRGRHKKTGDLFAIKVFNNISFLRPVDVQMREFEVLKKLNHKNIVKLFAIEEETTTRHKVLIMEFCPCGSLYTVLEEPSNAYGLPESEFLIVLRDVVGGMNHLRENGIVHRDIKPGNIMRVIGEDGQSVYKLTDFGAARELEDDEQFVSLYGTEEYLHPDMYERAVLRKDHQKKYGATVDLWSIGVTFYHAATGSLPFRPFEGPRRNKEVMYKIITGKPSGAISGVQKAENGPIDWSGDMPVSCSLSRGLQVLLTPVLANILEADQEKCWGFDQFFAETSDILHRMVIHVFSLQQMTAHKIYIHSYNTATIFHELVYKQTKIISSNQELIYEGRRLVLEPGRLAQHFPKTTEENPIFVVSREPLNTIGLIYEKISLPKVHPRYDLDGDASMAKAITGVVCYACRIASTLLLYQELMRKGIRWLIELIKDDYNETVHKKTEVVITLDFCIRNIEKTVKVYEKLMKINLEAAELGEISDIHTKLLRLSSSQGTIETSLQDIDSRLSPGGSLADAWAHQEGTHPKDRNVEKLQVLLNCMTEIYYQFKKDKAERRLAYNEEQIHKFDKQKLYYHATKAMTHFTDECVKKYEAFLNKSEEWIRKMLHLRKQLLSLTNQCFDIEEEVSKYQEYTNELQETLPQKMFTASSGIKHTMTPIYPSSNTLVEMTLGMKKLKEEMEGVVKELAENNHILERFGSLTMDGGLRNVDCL
As to conditions: at 1 µM.

Assay [8] has as its target T4, Serine/threonine-protein kinase TBK1 (Homo sapiens). As to conditions: at 10 µM.
Assay [9] addresses T5, Inhibitor of nuclear factor kappa-B kinase subunit alpha (Homo sapiens) (UniProt O15111).
T5 sequence (whole entry): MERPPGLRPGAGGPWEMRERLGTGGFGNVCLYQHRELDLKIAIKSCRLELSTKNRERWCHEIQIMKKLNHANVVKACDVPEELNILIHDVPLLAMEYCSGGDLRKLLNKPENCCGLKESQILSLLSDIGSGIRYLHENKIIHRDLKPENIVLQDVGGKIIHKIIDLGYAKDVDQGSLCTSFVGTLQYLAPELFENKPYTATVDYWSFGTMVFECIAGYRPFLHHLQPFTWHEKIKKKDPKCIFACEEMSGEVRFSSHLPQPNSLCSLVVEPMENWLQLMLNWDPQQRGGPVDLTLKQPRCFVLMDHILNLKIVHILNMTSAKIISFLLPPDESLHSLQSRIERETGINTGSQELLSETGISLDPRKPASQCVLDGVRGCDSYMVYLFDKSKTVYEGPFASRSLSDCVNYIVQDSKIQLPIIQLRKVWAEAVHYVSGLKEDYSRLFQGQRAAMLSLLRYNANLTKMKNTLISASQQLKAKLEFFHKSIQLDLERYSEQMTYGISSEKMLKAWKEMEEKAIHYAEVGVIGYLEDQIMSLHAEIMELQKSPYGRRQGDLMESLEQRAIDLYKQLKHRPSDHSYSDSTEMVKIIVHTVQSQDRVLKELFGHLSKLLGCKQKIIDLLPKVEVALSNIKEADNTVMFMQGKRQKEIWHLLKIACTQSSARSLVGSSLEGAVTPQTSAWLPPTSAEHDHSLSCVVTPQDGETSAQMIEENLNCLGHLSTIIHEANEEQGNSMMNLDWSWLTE
The conditions noted are these: at 1 µM.

In assay [10] the target is T5, Inhibitor of nuclear factor kappa-B kinase subunit alpha (Homo sapiens). The conditions noted are these: at 10 µM.
The target of assay [11] is T6, Inhibitor of nuclear factor kappa-B kinase subunit beta (Homo sapiens) (UniProt O14920).
T6 sequence (whole entry): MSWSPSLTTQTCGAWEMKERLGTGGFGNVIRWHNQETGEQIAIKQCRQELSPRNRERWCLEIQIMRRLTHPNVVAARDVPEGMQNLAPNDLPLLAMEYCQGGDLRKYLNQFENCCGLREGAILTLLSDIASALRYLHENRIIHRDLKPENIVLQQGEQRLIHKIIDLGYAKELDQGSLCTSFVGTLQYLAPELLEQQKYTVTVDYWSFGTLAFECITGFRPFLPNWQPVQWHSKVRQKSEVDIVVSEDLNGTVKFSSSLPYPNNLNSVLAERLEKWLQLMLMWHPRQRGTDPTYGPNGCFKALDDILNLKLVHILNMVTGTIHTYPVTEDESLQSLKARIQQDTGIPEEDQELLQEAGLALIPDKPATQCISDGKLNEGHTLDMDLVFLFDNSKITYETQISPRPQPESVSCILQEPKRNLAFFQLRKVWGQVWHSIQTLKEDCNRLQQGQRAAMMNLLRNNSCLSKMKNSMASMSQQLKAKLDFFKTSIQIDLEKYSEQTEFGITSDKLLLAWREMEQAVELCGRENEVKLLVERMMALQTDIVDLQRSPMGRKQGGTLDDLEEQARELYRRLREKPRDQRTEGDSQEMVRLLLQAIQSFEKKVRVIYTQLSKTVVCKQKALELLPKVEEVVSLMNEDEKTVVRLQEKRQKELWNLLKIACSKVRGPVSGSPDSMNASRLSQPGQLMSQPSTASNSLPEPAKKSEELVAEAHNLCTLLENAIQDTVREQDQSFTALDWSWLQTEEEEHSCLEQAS
As to conditions: at 10 µM.

Assay [12] deals with T7, Serine/threonine-protein kinase TAO2 (Homo sapiens) (UniProt Q9UL54).
T7 sequence (whole entry): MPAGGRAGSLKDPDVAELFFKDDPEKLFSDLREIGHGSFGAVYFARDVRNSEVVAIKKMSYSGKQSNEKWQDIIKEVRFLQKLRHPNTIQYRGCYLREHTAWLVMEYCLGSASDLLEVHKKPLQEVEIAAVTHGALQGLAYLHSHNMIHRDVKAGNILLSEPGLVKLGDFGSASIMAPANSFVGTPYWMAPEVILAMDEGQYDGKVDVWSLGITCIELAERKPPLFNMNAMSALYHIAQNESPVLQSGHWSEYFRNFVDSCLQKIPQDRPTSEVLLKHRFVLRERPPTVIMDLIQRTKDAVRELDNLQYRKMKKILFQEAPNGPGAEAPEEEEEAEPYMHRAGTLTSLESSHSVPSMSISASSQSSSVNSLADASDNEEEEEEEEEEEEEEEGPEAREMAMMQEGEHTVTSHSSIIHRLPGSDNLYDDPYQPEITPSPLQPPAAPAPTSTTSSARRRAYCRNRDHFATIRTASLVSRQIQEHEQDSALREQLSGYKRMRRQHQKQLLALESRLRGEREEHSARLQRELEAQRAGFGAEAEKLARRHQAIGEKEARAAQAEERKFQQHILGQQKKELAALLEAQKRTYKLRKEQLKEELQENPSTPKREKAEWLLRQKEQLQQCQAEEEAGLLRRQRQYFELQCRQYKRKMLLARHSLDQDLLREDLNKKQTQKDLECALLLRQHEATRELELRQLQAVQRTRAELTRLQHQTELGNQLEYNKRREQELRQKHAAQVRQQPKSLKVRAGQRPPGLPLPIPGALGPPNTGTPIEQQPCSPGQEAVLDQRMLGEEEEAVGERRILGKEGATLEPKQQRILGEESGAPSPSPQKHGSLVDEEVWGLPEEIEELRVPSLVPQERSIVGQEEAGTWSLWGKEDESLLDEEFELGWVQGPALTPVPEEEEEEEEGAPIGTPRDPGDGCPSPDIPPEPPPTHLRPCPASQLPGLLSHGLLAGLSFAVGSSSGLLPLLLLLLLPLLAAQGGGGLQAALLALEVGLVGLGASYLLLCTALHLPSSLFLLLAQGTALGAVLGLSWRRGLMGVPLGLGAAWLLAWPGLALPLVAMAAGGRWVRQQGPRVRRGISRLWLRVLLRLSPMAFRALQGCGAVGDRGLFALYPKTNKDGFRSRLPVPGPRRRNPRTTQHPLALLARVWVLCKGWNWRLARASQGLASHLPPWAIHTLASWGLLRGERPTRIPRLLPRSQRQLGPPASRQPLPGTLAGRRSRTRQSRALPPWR
The conditions noted are these: at 1 µM.

Assay [13] deals with T7, Serine/threonine-protein kinase TAO2 (Homo sapiens). As to conditions: at 10 µM.

In the case of `CC(C)(C)c1nc2c3ccc(F)cc3c3c(=O)[nH]ccc3c2[nH]1`, the residual activity in assay [1] came out at 44%; in assay [2], 62%; in [3], 56%; in [4], 24%; in [5], 68%; in assay [6], 73%. Also, the residual activity came out at 15% in assay [7]; 3% in [8]; 52% in assay [9]; 32% in [10]; 27% in [11].

Consider `NC(=O)c1ccc(-c2nc(-c3ccc4c(c3)OCCO4)c(-c3ccccn3)[nH]2)cc1`, for which the residual activity in [3] stood at 96%; in assay [4] it was 80%; in [12], 100%; in [13], 93%; in assay [7], 83%; in assay [8], 72%.
